# Test results: PubChem BioAssay (NCATS)
# Inconclusive results are not listed. Unmarked numbers belong to inactive results. Calls of active or inactive are those of the source.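 How the source made its calls: active means dose-dependent loss of cell ATP signal giving a full or clear fitted curve, ranked by lower potency value; inconclusive means weak partial curve or response only at the top dose; inactive means no loss of viability signal.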
# Assay: Cell Viability - Jurkat (AID 426);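 further: cells exposed to compound for 40 hours at 37 °C before ATP read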
# Conditions: qHTS
# Source text: NIH Chemical Genomics Center [NCGC]
# NIH Molecular Libraries Screening Centers Network [MLSCN]
# National Institutes of Environmental Health Sciences [NIEHS]
# National Toxicology Program [NTP]
# We have developed a 1536-well cell-based assay for quantitative high throughput screening (qHTS) against a number of cell lines to determine in vitro cytotoxicity of small molecules. This particular assay uses the Jurkat cell line (Clone E6-1) which is derived from the human T cell leukemia.
# NCGC Assay Protocol Summary:
# The CellTiter-Glo luminescent cell viability assay (Promega) is a homogeneous method to measure the number of viable cells in culture. The end point readout of this assay is based on quantitation of intracellular ATP, an indicator of metabolic activity, using the luciferase reaction. Luciferase catalyzes the oxidation of beetle Luciferin to oxyluciferin and light in the presence of ATP. The luminescent signal is proportional to amount of ATP present.
# Using the CellTiter-Glo luminescent cell viability assay, the amount of cellular ATP was measured in the Jurkat cell line with complete culture medium following compound treatment for 40 hours. The assay was performed in opaque white Kalypsys 1536-well plates. In the screen, tamoxifen and doxorubicin were used as positive controls. Library compounds were measured for their ability to cause acute toxicity in the cell line, as reflected by a decrease in intracellular ATP levels, in a concentration-dependent manner. […] AC50 values were determined from concentration-response data modeled with the standard Hill equation.
# qHTS protocol for CellTiter Glo Jurkat cellular assay
# [Step] [Parameter] [Value] [Description]
# 1. Reagent; 5 uL; 5000 Jurkat cells/well
# 3. Controls; 23 nL; Tamoxifen 0.34 uM to 100 uM & Doxorubicin 0.02 nM to 100 uM
# 4. Time; 40 hr; 37 °C incubation
# 5. Reagent; 5 uL; CellTiter Glo reagent
# 6. Time; 20 min; Room Temperature
# 7. Detection; Luminescence; Viewlux plate reader
# Keywords: cell viability, cytotoxicity, Jurkat cell line, luminescence, NTPHTS, NTPHTS_NCGC, NIEHS, EPA, DSSTox, MLSMR, MLSCN, NIH Roadmap, qHTS, NCGC
# Potency means the concentration at half of the fitted maximal effect.
row,SMILES,Potency
1,CC(C)=O,> 92 µM
2,CC1=C2[C@@H]([C@H](C)CC[C@H]2/C=C(\C)C(=O)O)[C@H](O)C1,> 92 µM
3,CC(C)(C)NC(=O)[C@@H]1C[C@@H]2CCCC[C@@H]2CN1C[C@@H](O)[C@H](Cc1ccccc1)NC(=O)[C@H](CC(N)=O)NC(=O)c1ccc2ccccc2n1,46.4 µM (active)
4,CCCCCCCC(=O)O,> 92 µM
5,O=CCCCC=O,6.45 µM (active)
6,O=C(O)CCC(=O)C(=O)O,> 92 µM
7,CCCCC/C=C\C/C=C\CCCCCCCC(=O)O,> 92 µM
8,CCOC(C)=O,> 92 µM
9,CCCCCCCC/C=C\CCCCCCCC(=O)O,> 92 µM
10,Cc1ccccc1,> 92 µM
11,IC(I)I,> 92 µM
12,Nc1ccn([C@H]2CS[C@@H](CO)O2)c(=O)n1,> 92 µM
13,CC(O)CO (stereo not given),> 92 µM
14,O=S(=O)(O)O,> 92 µM
15,CCOc1ccc2c(c1)C(C)=CC(C)(C)N2,> 92 µM
